TIM10 inh = growth inhibitors of isogenic TIM10 control yeast, primary screen, counter-screen for tim10-1 yeast inhibitor project, luminescence, uHTS; AID 463195, 2010; 330,000 tested, 1.4% active; S. cerevisiae TIM10 strain growth, BacTiter-Glo luminescence, 24 h; inhibition, % at 10 µM;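 active means inhibition of 40% or more at the single tested concentration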;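 further: wild-type TIM10 isogenic control strain grown at permissive 25 °C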
SKKanGAS inh = S. pyogenes SKKanGAS growth inhibitors in kanamycin, primary screen, streptokinase expression inhibitor project, SKKanGAS strain, BacTiter-Glo luminescence; inhibition, % at 7.5 µM; AID 1662, 2009; 300,000 tested, 1.3% active; 6 h;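 active means mean replicate score, as percent of positive control median, at least 50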;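 further: strain carries kanamycin resistance gene driven by streptokinase promoter and grows in 40 µg/ml kanamycin; loss of luminescence reflects streptokinase promoter inhibition or plain growth inhibition; 0% = median of DMSO wells and 100% = positive control at its reference dose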
EBI2 block = EBI2 receptor antagonists, beta-arrestin recruitment, primary screen, cell-based, luminescence, 7a,25-OHC stimulation, uHTS | 360,000 tested, 0.81% active | AID 651636, 2012 | 7a,25-OHC stimulated | G-protein coupled receptor 183 (Homo sapiens), P32249 | inhibition, % at 5 µM; in the data active means inhibition above about 38%;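 further: enzyme fragment complementation signal reports receptor beta-arrestin coupling in cells; 0% = agonist plus DMSO wells and 100% = wells without agonist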
Target sequence (P32249 whole entry, looked up, the tested form may be a part): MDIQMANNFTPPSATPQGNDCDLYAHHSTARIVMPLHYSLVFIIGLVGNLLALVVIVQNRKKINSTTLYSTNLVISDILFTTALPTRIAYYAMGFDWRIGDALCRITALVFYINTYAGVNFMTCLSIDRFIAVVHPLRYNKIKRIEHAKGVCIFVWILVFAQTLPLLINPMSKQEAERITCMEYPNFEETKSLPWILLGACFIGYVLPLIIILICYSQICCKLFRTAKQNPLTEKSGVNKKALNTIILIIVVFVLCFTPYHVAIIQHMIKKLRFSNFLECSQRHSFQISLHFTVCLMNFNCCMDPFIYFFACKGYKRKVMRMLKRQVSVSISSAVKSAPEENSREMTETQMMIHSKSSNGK
tim10-1 inh = growth inhibitors of tim10-1 mutant yeast, primary screen, luminescence, uHTS. 330,000 tested, 2.2% active. AID 463190, 2010. inhibition, % at 20 µM. S. cerevisiae tim10-1 ts strain growth, BacTiter-Glo, 24 h;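 active means inhibition of at least 40%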;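 further: mutant grown at 25 °C; 0% = DMSO wells with yeast and 100% = wells holding no yeast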
tim23-1 inh = growth inhibitors of tim23-1 mutant yeast, primary screen, luminescence, uHTS; S. cerevisiae tim23-1 growth, BacTiter-Glo luminescence, 24 h; inhibition, % at 20 µM; 330,000 tested, 1.3% active; AID 463212, 2010;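 active means growth inhibition of the mutant yeast at or above 50%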;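 further: temperature-sensitive mutant grown at 25 °C; plate controls were DMSO-treated mutant yeast for no effect and medium wells lacking yeast for full effect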
PfHsp90 yeast 2 = growth inhibition of PfHsp90-expressing yeast, primary screen, antimalarial PfHsp90 inhibitor project, S. cerevisiae, BacTiter-Glo luminescence, single point, set 2 | BacTiter-Glo ATP, 48 h; yeast lacking PDR1 and PDR3 efflux regulators | inhibition, % at 9.4 µM | 310,000 tested, 0.32% active | AID 504621, 2011;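 active means every replicate shows inhibition above about 80%, whatever the replicate mean, limit read from the data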;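 further: 0% = DMSO neutral controls and 100% = 20 µM radicicol positive controls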
tim23-1 confirm = tim23-1 mutant yeast growth inhibitors, confirmation, luminescence, single concentration; shares compounds with tim23-1 inh; S. cerevisiae tim23-1 growth, BacTiter-Glo luminescence, 24 h; inhibition, % at 20 µM; 4,400 tested, 83% active;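 active means inhibition above about 39% in either of two replicate wells at 20 µM, limit read from the data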;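 further: temperature-sensitive tim23-1 mutant grown at 25 °C; 0% = DMSO wells with yeast and 100% = medium wells without yeast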
The depositor's hits bear a star; ? = inconclusive; · = no result given. Hits are enriched below; roughly 4.7% of the tested compounds scored in any of these assays.

SMILES	TIM10 inh	SKKanGAS inh	EBI2 block	tim10-1 inh	tim23-1 inh	PfHsp90 yeast 2	tim23-1 confirm
Cc1n[nH]c(C)c1CCCOc1ccccc1	-33	?	-5	5	-13	-14	·
CCCCN(C(=O)c1ccc2c(c1)OCO2)c1c(N)n(CCCC)c(=O)[nH]c1=O	10	1	-7	19	52*	·	53*
Cc1ccc(/C=C/C(=O)Nc2cc(C)on2)cc1	6	2	0	10	-10	-12	·
Oc1ccc(C=NNc2ccccn2)c(O)c1	·	·	-7	·	·	15	·
O=C(NC(c1ccccc1)c1cc(Cl)c2cccnc2c1O)c1cccnc1 (stereo not drawn)	-17	94*	·	36	70*	·	80*
O=C(Nc1ccc(N2CCN(C(=O)c3ccco3)CC2)c(Cl)c1)c1cccs1	20	2	10	28	58*	16	53*
CCc1nccn1CCC(=O)NC1CC(C)(C)Cc2c1cnn2-c1cccc(F)c1 (stereo not drawn)	5	0	-4	15	8	-1	·
O=C(Cn1ncc(Cl)c(Cl)c1=O)c1ccc2c(c1)OCCO2	-27	·	6	-34	58*	-3	31
COc1ccc2c(c1)[C@H]1[C@H](CO2)[C@H](c2ccccc2)[C@]2(C)C(=O)Nc3ccc(F)cc3C(=O)N12	13	·	15	17	27	-12	·
Cc1ccc2c(SCC(=O)NCc3ccco3)nc(-c3ccc(F)cc3)nc2c1	-17	-17	1	15	-8	-33	·
Cc1ccc(C(=O)Nc2nc(-c3ccccn3)cs2)s1	1	·	-5	10	62*	73	55*
COc1ccc2[nH]c(=O)c3c(c2c1)OC(C)(C)C=C3	2	-3	-1	17	1	·	·
CCN(CC)CCOC(=O)c1ccc(NC(=O)C2(c3ccccc3)CCCC2)cc1	10	2	-1	0	95*	-1	5
C/C(=N\NC(=S)NC1CCCCC1)c1ccc(C#N)cc1	28	-4	0	28	23	-41	·
Cc1cccc(NC(=O)/C(C#N)=C/c2ccc(Cl)cc2)n1	32	2	6	30	60*	-2	68*
CN1CCN(C(c2ccc(Br)cc2)c2cc(Cl)c3cccnc3c2O)CC1 (stereo not drawn)	36	69*	14	22	66*	107*	77*
Cc1ccc2nc(N3CCN(C)CC3)c(C#N)cc2c1	5	-3	-10	8	17	·	·
CC(C)(C)C1CCN2CCC[C@](c3ccccc3)(C1)C2OCCCO (stereo partly drawn)	·	·	-1	·	·	·	·
Cc1cc(N)nc(=O)n1C1CC(O)C(CO)O1 (stereo not drawn)	·	·	-3	·	·	35	·
O=C(c1ccco1)N1CCN(C(=O)c2ccc(-c3ccc(Cl)cc3)o2)CC1	18	·	25	2	51*	-3	40*
COc1cc2c3c(c1)C(C)CC(C)(C)N3C(=O)C2=O (stereo not drawn)	-2	1	-20	32	51*	9	63*
CCC(C)c1ccc(OCCCCN2CCOCC2)cc1 (stereo not drawn)	-33	9	-5	-63	-117	10	·
COc1ccc(/C=C(\C#N)C(=O)Nc2cccc(C)n2)cc1	-15	0	15	1	5	-14	·
CN(Cc1ccco1)c1ncnc2ccc(-c3ccc4c(c3)OCO4)cc12	7	·	16	22	51*	-10	42*
CCCCn1c(N)c(N(CCC(C)C)C(=O)COC(=O)Cc2ccc(Cl)cc2)c(=O)[nH]c1=O	·	·	-2	·	·	37	·
SMILES	TIM10 inh	SKKanGAS inh	EBI2 block	tim10-1 inh	tim23-1 inh	PfHsp90 yeast 2	tim23-1 confirm
COc1ccccc1[C@H]1C(c2cccc(C)c2)=NN(c2ccccc2)[C@@H]1CO	0	·	12	20	51*	-30	45*
C#CCOCCOCCOCCNc1nc(N2CCN(C(=O)CCCCCCCCCCNC(=O)[C@H]([C@@H](C)CC)n3cc(CCCCN=C(N)N)nn3)CC2)nc(N2CCN(C(=O)CCCCCCCCCCNC(=O)[C@H](CCCCN)n3cc(C[C@@H](C)CC)nn3)CC2)n1	18	·	·	26	52*	·	45*
CCC(C)Sc1cc(-c2nc3cc(C)ccn3c2NC2CCCCC2)ccc1OC (stereo not drawn)	34	·	15	34	60*	7	49*
Cc1cc(CNC[C@H]2O[C@@H](n3ccc(=O)[nH]c3=O)[C@H](O)[C@@H]2O)no1	·	·	-5	·	·	·	·
Nc1nc(Nc2ccccc2)sc1C(=O)c1ccccc1	28	-14	18	31	54*	-34	43*
O=C(NC(C(=O)N/N=C/c1cccc2ccccc12)c1n[nH]c(=O)c2ccccc12)c1ccccc1 (stereo not drawn)	5	5	14	5	16	-21	·
Cc1ccc2nc(N3C(=O)CNC3=S)sc2c1	29	89*	-3	22	64*	9	66*
Cc1ccc(O)c(N=Nc2ccccc2)n1	4	-6	0	23	54*	-28	54*
Cc1ccc(N2C(=O)c3ccccc3C2=O)cc1	-7	5	4	0	2	0	·
COc1ccc(-c2sc3ccccc3c2-c2ccc(OCCN(C)C)cc2)cc1	-11	·	-31	14	3	41	·
c1ccc(-c2nc3ccccc3[nH]2)cc1	22	1	-6	-15	50*	4	46*
CCOC1=C2[C@@H](CN(S(=O)(=O)c3ccc(C)cc3)[C@H]2c2cccc3ccccc23)[C@H]2C(=O)N(C3CCCCC3)C(=O)[C@H]2C1	·	·	4	·	·	·	·
CC1(C(=O)NS(=O)(=O)c2cccc(F)c2)CCN1C(=O)c1ccccc1 (stereo not drawn)	·	·	-13	·	·	·	·
NC(=O)c1cccc(-c2cc(Nc3ccc(OC(F)(F)F)cc3)ncn2)c1	16	-26	14	33	23	·	·
C=CCOc1ccc(/C=C2\SC(=S)N(NS(=O)(=O)c3ccccc3)C2=O)cc1	26	36	-3	19	60*	-18	56*
COc1ccc(CC(=O)NC(=S)Nc2cccc(CO)c2)cc1	12	3	-1	13	24	·	·
Cc1cc(=O)oc2cc(Oc3ccc([N+](=O)[O-])cc3[N+](=O)[O-])ccc12	30	-1	-13	21	55*	-24	43*
CN(C)CCOc1ccc(-c2c(-c3ccsc3)sc3ccccc23)cc1	14	·	-27	25	76*	24	57*
COc1cccc(Nc2nc(-c3ccccc3)nc3ccccc23)c1	38	8	1	27	50*	-80	45*

Source: PubChem
